Assay results: PubChem BioAssay (NCI)
Where “and” joins values, the source holds several entries; their conditions need not be identical. Equal values may be shown once. The panel holds about 83,000 compounds, 20% with a hit somewhere; the sample as a whole holds those more often.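 A percent growth of 40 corresponds to 60% growth inhibition; 0 means no net growth; -100 means all cells died. Active threshold: below 10.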 Calls of active or inactive are those of the source.

Each compound was assayed on MDA-MB-468 breast (assay: NCI-60 one-dose screen, 48 h (100 = growth as untreated, 0 = no growth, -100 = all killed)). Details: 10 µM unless noted.
With `N=C1c2nc3n(c2C(=O)c2nc4n(c21)CCCC4)CCCC3` the growth was 68.1% (inactive).
With `O=C1C=C[C@H](O)[C@@]2(CO)O[C@@H]12` the growth was 54.5% (inactive).
In the case of `O=[N+]([O-])c1cccc(-c2nc3cc4nc5ccccc5[nH]c4cc3n2)c1`, the growth is reported as 95.5% (inactive).
In the case of `O=C(Nc1ccc(F)cc1)c1cc2cc(Nc3nc(-c4ccccc4)nc4ccccc34)ccc2oc1=O`, the growth is reported as 111% (inactive).
In the case of `Nc1cccc(-c2nc3sccn3c2-c2ccnc(NCCNS(=O)(=O)c3ccc(C(F)(F)F)cc3)n2)c1`, the growth is reported as 51.4% (inactive).
`Nc1nc(N)c(N=Nc2ccccc2)c(-c2ccccc2)n1` was tested, and the growth was 8.67% (active).
For `O=C(C[N+](=O)[O-])c1ccc(Cl)cc1`, the growth was 112% (inactive).
For `Cc1nn(Cc2ccccc2)cc1C(=O)Nc1sc2c(c1C(N)=O)CCC(=O)C2`, the growth was 47.2% (inactive).
For `CC1(C)CC(=O)NC1=O`, the growth was 100% (inactive).
With `CC(C)Cc1ccc(C(C)C(=O)NCc2ccc(Cn3c(=O)sn(CCCCl)c3=O)cc2)cc1` (centres undefined) the growth was 80.8% (inactive) and -83.8% (active).
With `COc1cc(OC)c(C(=O)/C=C/c2ccc(C#N)cc2)c(OC)c1` the growth was -6.07% (active).
With `COc1cccc(-c2nn(-c3ccccc3)cc2-c2ccnc(NCCCNS(=O)(=O)c3ccc(C(F)(F)F)cc3)c2)c1` the growth was -9.51% (active).
For `CC[N+](CC)=c1ccc2nc3c(cc(NCc4ccccc4)c4ccccc43)oc-2c1`, the growth was -88.7% (active).
For `O=c1c2cccc3c(NC4CCCCC4)ccc(c32)c2nc3ccccc3n12`, the growth was -4.69% (active).
